Experimental data: PubChem BioAssay AID1347076 (National Center for Advancing Translational Sciences (NCATS), 2019)
The campaign covered roughly 400,000 compounds. About 13,000 (3.2%) were called active. Not shown: some 18% with an inconclusive outcome. The call rests on the fitted dose curve; in most records, active means well fitted cell-killing curve with a large enough effect; inconclusive means small, poorly fitted or top-dose-only effect, or effect the other way; inactive means flat fitted curve, though single readings scatter. Many of the other results were omitted from the sample, so actives are more common in it than they were.

Assay: qHTS assay for MDR1-selective chemotherapeutics: Primary screen using the drug-selected MDR subline cells KB-V1; further: nearly all actives have a fitted effect of over 60% in size
Conditions: KB-V1 MDR cells viability, CellTiter-Glo, 72 h; series mostly up to 46.1 µM; activity change, negative = cytotoxicity: at the top concentration
Outline: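 Potencies derive from concentration-effect curves fitted to normalized luminescence (CellTiter-Glo) of KB-V1 cells treated for 72 h at 37 degrees C in phenol-red-free DMEM containing 10% FBS.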
On the % scale 0 is the no-effect control and ±100 the full control effect; potency means the concentration at half of the fitted maximal effect.

SMILES | activity change, negative = cytotoxicity | Potency
CCn1ncc(C2=NOC(C(=O)N3CCN(c4ccccc4)CC3)C2)c1C (configuration not stated) | -4.05% (inactive) | –
CCCNS(=O)(=O)c1ccc(CCC(=O)N2CCCC2)cc1 | -7.52% (inactive) | –
CN(c1cccc(NC(=O)Nc2ccc(Cl)cc2)c1)S(C)(=O)=O | -4.54% (inactive) | –
Nc1cc(=O)c2[nH]cnc2[nH]1 | 11.3% (inactive) | –
C=C1C(=O)OC2C1CCC(C)=CCCC1(C)OC21 (configuration not stated) | -25.5% (inactive) | –
CC(C)(C)N1C(=O)c2c(C(=O)OCc3ccccc3)[nH]c(-c3ccccc3)c2C1=O | 0.678% (inactive) | –
O=C(Cn1nc(C(F)(F)F)c2c1CCCC2)Nc1ccc(Cl)cc1 | 9.58% (inactive) | –
CNc1cncc(-c2cccc(C(=O)N3CCOCC3)c2)n1 | 4.04% (inactive) | –
CC(=O)c1c(Nc2ccccc2)sc(C(=O)c2ccccc2)c1C | – | 3.66 µM (active)
COc1cccc(CNC(=O)c2ccc3c(Cl)c4c(nc3c2)CCCC4)c1 | -11.6% (inactive) | –
CC(=O)Nc1ccc(NC(=O)CSc2nnnn2-c2ccccc2F)cc1 | -14.2% (inactive) | –
O=C(N[C@H]1CC[C@H](CC(=O)N2CCCCC2)O[C@@H]1CO)c1cccc(F)c1 | 4.32% (inactive) | –
CC(C)CCNC(=O)CSc1nc2ccccc2nc1Cc1ccc(Cl)cc1 | 10.5% (inactive) | –
O=C(Nc1cccc(OCC(=O)N2CCOCC2)c1)C1CCCCC1 | 14.1% (inactive) | –
Cc1c(NS(=O)(=O)c2ccc(Cl)cc2)c(=O)n(-c2ccccc2)n1C | 21.8% (inactive) | –
CSC1=NN(c2ccccc2)CN(c2ccccc2)N1C | -10.4% (inactive) | –
Fc1ccc(-c2nn(-c3ccccc3Cl)c3c2cnc2ccccc23)cc1 | -20.6% (inactive) | –
CCOC(=O)c1cnn2c(SC)ncnc12 | 6.59% (inactive) | –
CCCCCCCNc1ccc(/C=C/c2ccnc3ccccc23)cc1 | -14.4% (inactive) | –
Cc1ccc(F)c(S(=O)(=O)NC(=O)C2(C)CCN2C(=O)CCc2cccs2)c1 (configuration not stated) | 2.1% (inactive) | –
COc1cc(NC(=O)c2ccccc2NS(=O)(=O)c2ccc(Cl)s2)cc(OC)c1 | – | 10.3 µM (active)
O=C(/C=C/[C@H]1O[C@@H](n2ccc(=O)[nH]c2=O)[C@H](O)[C@@H]1O)NCc1ccccn1 | -12.4% (inactive) | –
CCC(=O)N1CCc2cc(S(=O)(=O)NC(Cc3ccccc3)C(=O)NCc3ccccc3)ccc21 (configuration not stated) | 4.74% (inactive) | –
CCOC(=O)C1=CC[C@@H](c2ccccc2)N(S(=O)(=O)c2ccc(C)cc2)[C@H]1c1ccc(CC)cc1 | -16.3% (inactive) | –
C=CCn1c(SCC(=O)NCCCO)nc2sc3c(c2c1=O)CCC3 | -0.705% (inactive) | –
O=C(NCc1ccccc1Cl)C1=Cc2cc(Br)ccc2OC1 | -7.05% (inactive) | –

SMILES | activity change, negative = cytotoxicity | Potency
Cc1ccc(C(C)C)cc1OCCN1CCCC1 | 2.61% (inactive) | –
CC(C)c1nc2ccc(C(=O)O)cc2[nH]1 | -8.64% (inactive) | –
CC1(C)Cc2c(C#N)c(SCc3nc4ccccc4[nH]3)nc(N3CCOCC3)c2CO1 | – | 9.2 µM (active)
Clc1ccc(-c2nnc(SCc3nc4ccccc4s3)o2)cc1 | -2.53% (inactive) | –
Cc1ccc(N(CC(=O)NCC(C)c2ccccc2)S(=O)(=O)N(C)C)cc1 (configuration not stated) | 3.58% (inactive) | –
O=C(COC(=O)Cc1ccc(Cl)cc1Cl)NCc1ccco1 | 12.7% (inactive) | –
CC(C)(C)OC(=O)N(Cc1ccco1)S(=O)(=O)c1ccccc1Br | -12.2% (inactive) | –
CCc1ccc(N(CC)C(=O)CCn2cnc3onc(-c4ccc(F)cc4)c3c2=O)cc1 | 6.69% (inactive) | –
OC(c1ccccc1)c1nc(-c2cnc3ccccc3c2)cs1 (configuration not stated) | – | 16.4 µM (active)
COc1ccc([N+](=O)[O-])cc1NC(=O)CCc1ccccc1 | -17.9% (inactive) | –
CCOC(=O)C1CCCN(C(=O)c2cc(-c3cccs3)oc2C)CC1 (configuration not stated) | -0.946% (inactive) | –
CN(C)c1ccc(/C=N\Nc2ccc([N+](=O)[O-])cc2[N+](=O)[O-])cc1Cl | -16.2% (inactive) | –
CCCCC(=O)OC1=CN(Cc2ccccc2)S(=O)(=O)c2ccccc21 | -1.9% (inactive) | –
Cc1[nH]n(-c2ccccc2)c(=O)c1/C=N/NC(=O)c1ccoc1C | -24.5% (inactive) | –
Nc1ncnc2nnsc12 | -6.07% (inactive) | –
Cc1ccc(C)c(N2CCN(C(=O)CCCCCn3c(=S)[nH]c4ccc(N5CCOCC5)cc4c3=O)CC2)c1 | -24.5% (inactive) | –
CCCS(=O)(=O)NC(=O)C1(C)CCCN(C(=O)c2cc(C)on2)C1 (configuration not stated) | 4.37% (inactive) | –
O=C(Nc1ccc(Cl)c(C(F)(F)F)c1)C1Cc2c(-c3ccccc3Oc3ccccc3)ccnc2O1 (configuration not stated) | 3.66% (inactive) | –
CC(=O)Nc1ccc(CNc2nc(NCCN(C)C)nc3cc(-c4ccccc4)sc23)cc1 | 16.7% (inactive) | –
CCC(=O)Nc1c(S(=O)(=O)c2ccccc2)c2nc3ccccc3nc2n1Cc1ccccc1 | – | 4.11 µM (active)
CN1CCN(c2ccncc2S(=O)(=O)N2CCCC2)CC1 | 2.89% (inactive) | –
CCOC(=O)N1CCC(NC(=O)c2ccc3nc(N4CCOCC4)sc3c2)CC1 | – | 3.66 µM (active)
O=C1CCc2cc(S(=O)(=O)Nc3cccc(Oc4ccccc4)c3)ccc2N1 | 0% (inactive) | –
CCN(CC)CCN(C(=O)c1ccc2c(c1)CCCC2)c1nc2c(OC)cccc2s1 | -19.3% (inactive) | –
Cc1ccc(S(=O)(=O)NCc2nc3ccccc3c(=O)n2N)cc1 | 4.72% (inactive) | –
CC(C)CC(=O)Nc1cc(C(F)(F)F)ccc1N1CCOCC1 | -6.92% (inactive) | –

SMILES | activity change, negative = cytotoxicity | Potency
O=C(CNC(=O)N1CC(=O)Nc2ccccc21)Nc1ccc(Br)cc1F | 10.8% (inactive) | –
COC(=O)C[C@H]1C=C[C@H](NC(=O)c2ccc(F)cc2)[C@@H](CO)O1 | -15% (inactive) | –
COc1cc(OC)c(S(=O)(=O)Nc2ccccc2C(=O)O)cc1S(=O)(=O)Nc1ccccc1C(=O)O | 0% (inactive) | –
CC(C)Oc1cc(F)ccc1-c1cc(C(=O)Nc2ccc(F)cc2)[nH]n1 | -24.1% (inactive) | –
COc1cccc(C(=O)Nc2nc3ccc(S(C)(=O)=O)cc3s2)c1 | -24.1% (inactive) | –
CCOC(=O)c1c(C)oc2nc(C)nc(Nc3ccc(CC)cc3)c12 | 2.93% (inactive) | –
Cc1ccc(S(=O)(=O)N2CCCCC2)cc1NC(=O)CCNC(=O)c1ccccc1Cl | -2.44% (inactive) | –
CC1(C(=O)NCc2ccc3c(c2)OCO3)CCN1C(=O)Cc1cccs1 (configuration not stated) | 2.58% (inactive) | –
Cc1csc(SCC(=O)Nc2ccc(C)c(S(=O)(=O)N(C)C)c2)n1 | -23.4% (inactive) | –
CNC(=O)NC(=O)C(OC(=O)c1cccc(S(=O)(=O)N2CCCCC2)c1)c1ccccc1 (configuration not stated) | – | 23.1 µM (active)
COc1ccc(NC(=O)N2CCCC(c3nc(-c4ccc(F)cc4)no3)C2)cc1 (configuration not stated) | -24.7% (inactive) | –
Cc1ccccc1-c1nc(NC(C)C)nc2cc(-c3ccccc3)sc12 | 3.17% (inactive) | –
Nc1nc(NCCCN2CCOCC2)nc(Nc2ccccc2)c1[N+](=O)[O-] | – | 23.1 µM (active)
CC(C)(C)OC(=O)N1CCC(c2c(C(=O)Nc3ccc4c(c3)OCO4)cnn2-c2ccccc2)CC1 | -13.9% (inactive) | –
O=C(Nc1cccc(-c2nc3ccccc3o2)c1)c1cccc(Br)c1 | -1.06% (inactive) | –
CC(C)(C)S(=O)N1Cc2cc(C(=O)NCCCN3CCOCC3)nc(-c3cccc(-c4cc5ccccc5o4)c3)c2[C@H]1CCO (some centres not stated) | -18.9% (inactive) | –
CN1OC[C@@H]2CN(C(=O)c3cccc4ccccc34)[C@H](c3ccc(N4CCCCC4)cc3)C[C@@H]21 | 22.9% (inactive) | –
CCOC(=O)c1ccc(NC(=O)c2csc3c2CCCCC3)cc1 | 16.5% (inactive) | –
O=C(COc1ccccc1Cl)N1N=C(c2cccs2)CC1c1ccco1 (configuration not stated) | -25.9% (inactive) | –
CCOC(=O)N1CCN(C(=O)c2ccc3c(c2)N(Cc2ccc(C)cc2)CCS3)CC1 | – | 3.26 µM (active)
OC[C@@H]1CN(Cc2ccc3c(c2)OCO3)C[C@H](n2cnc3c(NCc4ccco4)ncnc32)O1 | 0.266% (inactive) | –
CC1(Cc2ccccc2C#N)C(=O)Nc2ccc(-c3ccc4[nH]ccc4c3)cc21 (configuration not stated) | – | 6.51 µM (active)
CC(=O)NCCNC(=O)c1cc(-c2cccc3ccccc23)nc2ccccc12 | -9.24% (inactive) | –
COC(=O)c1ccc2nc(-c3ccc(C)cc3)c(Cc3ccc(OC)cc3C)n2c1 | -24.1% (inactive) | –
CC(Nc1ccc(-c2nc(-c3ccco3)no2)cc1[N+](=O)[O-])c1ccccc1 (configuration not stated) | 0% (inactive) | –
COc1ccc(C(=O)Nc2c(Cl)cc(Cl)cc2C(=O)N2CCC(C)CC2)cc1 | – | 3.26 µM (active)

SMILES | activity change, negative = cytotoxicity | Potency
O=C(CSc1ccccc1)Nc1cc(Cl)ccc1Oc1ccccc1 | – | 18.4 µM (active)
O=C(Cn1cnc2c(cnn2-c2ccccc2)c1=O)NCc1ccccc1 | – | 5.17 µM (active)
COc1ccc(-n2c(SCC(N)=O)nc3c(oc4ccccc43)c2=O)cc1 | 0% (inactive) | –
Cc1ccc2nc(-c3cccnc3)c(NC3CCCC3)n2c1 | – | 2.59 µM (active)
Cc1cc(C)c2cc(CN(Cc3cccs3)Cc3nnnn3CC3CCCO3)c(=O)[nH]c2c1 (configuration not stated) | – | 16.4 µM (active)
CCC1(C(=O)c2ccccc2)C(c2cccc([N+](=O)[O-])c2)C1(C(=O)OC)C(=O)OC (configuration not stated) | – | 23.1 µM (active)
Clc1ccc(-n2nnnc2CN2CCCCC2)cc1Cl | – | 13 µM (active)
CCS(=O)(=O)Nc1cc(C(=O)OC)ccc1C(=O)OC | 12.8% (inactive) | –
Cc1cccc(C)c1NC(=O)COC(=O)c1c(C)nn(-c2ccccc2)c1C | -18.2% (inactive) | –
COc1ccc(S(=O)(=O)N(C)C)cc1NC(=O)COC(=O)c1n[nH]c2ccccc12 | 0.0514% (inactive) | –
Cn1c(=O)c2c(nc(NCCc3ccccc3)n2Cc2ccccc2)n(C)c1=O | – | 6.51 µM (active)
C/C(=N\N)c1c(-c2ccccc2)c2cc(Br)ccc2[nH]c1=O | 10.2% (inactive) | –
COc1ccc([N+](=O)[O-])cc1NC(=O)C(C)OC(=O)C1c2ccccc2Oc2ccccc21 (configuration not stated) | – | 9.2 µM (active)
COc1ccccc1N1CCN(C(=O)C2CCN(S(=O)(=O)c3c(C)noc3/C=C/c3ccc(C)cc3)CC2)CC1 | 0% (inactive) | –
COc1cccc(N2CCN(C(=O)CCCCCn3c(=O)[nH]c4ccccc4c3=O)CC2)c1 | 1.41% (inactive) | –
CCOC(=O)N1CCc2c(sc3c2C(=O)NC(c2ccccc2F)N3)C1 (configuration not stated) | -0.0929% (inactive) | –
COc1ccccc1N1CCN(C(=O)c2cc(=O)c3cc(C)cc(C)c3o2)CC1 | – | 0.206 µM (active)
CCCn1c(NCc2ccc(N(CC)CC)cc2)nc2ccccc21 | -22.9% (inactive) | –
C#CCN(C[C@H]1[C@H](OC(=O)NC2CCCC2)[C@H](OC(=O)NC2CCCC2)C[C@H]2C(=O)N(c3ccccc3)C(=O)[C@@H]12)S(=O)(=O)c1ccc(C)cc1 | 11.7% (inactive) | –
Cc1ccc(-c2nn(CCC(=O)Nc3ccc(OC(F)(F)F)cc3)c(=O)c3ccccc23)cc1 | -14.4% (inactive) | –
CCCC(=O)Nc1ccc2oc(-c3ccc(O)c(Br)c3)nc2c1 | 0% (inactive) | –
Cc1ccc([C@H]2C[C@H](O)[C@@H](n3cc(COC(=O)c4ccccc4)nn3)CN2C(=O)C2CCCCC2)cc1 | 0% (inactive) | –
COc1ccc(Cl)cc1NC(=O)CCS(=O)(=O)c1ccc(Br)cc1 | -12.7% (inactive) | –
CC(C)n1ncc2c(C(=O)Nc3ccc(CC#N)cc3)cc(C3CC3)nc21 | -15.1% (inactive) | –
